Test results as given in PubChem BioAssay (NCATS).
Records with an inconclusive call do not appear. A number with no mark means an inactive call. Activity calls are given as the source filed them. Calls follow the shape of the dose curve; as a rule, active = well fitted curve in the direction sought with a large enough effect; inconclusive = small, poorly fitted or top-dose-only effect, or another doubt; inactive = no such curve, though single readings can be large; an effect the other way counts as inactive or inconclusive.

assay: BET inhibitor-based combinations targeting novel dependencies in MECOM-rearranged (r) AML: HNT-34 cell line (AID 2202234); details: HNT-34 AML viability, CellTiter-Glo luminescence, 48 h; series mostly up to 46 µM; viability (% of control): at the top concentration;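 also: plate controls were vehicle wells for no effect and cell-free wells for full effect; nearly all actives have a fitted effect of over 35% in size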
Procedure, shortened: (§1)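 Cells were plated at 500 per well and exposed to each drug across an 11-point dose range for 48 hr at standard incubator conditions. Viability was read by CellTiter-Glo luminescence, and activity was expressed as AUC and per-cell-line Z-transformed AUC.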

Row | Compound | viability (% of control) [%]
1 | COc1cc(OC)c(NC(=O)Nc2cc(C)on2)cc1Cl | 95.7
2 | O=C1OC(COc2ccccc2[N+](=O)[O-])CC1Cc1ccccc1 (configuration not stated) | 111
3 | CN(C)c1ccccc1CN1CCCN(Cc2ccccc2N(C)C)C1c1ccncc1 | 67.2
4 | C=CC(=O)N[C@H]1CN(c2nc(Nc3cn(C)nc3OC)c3ncn(C)c3n2)C[C@@H]1F | 22.5

assay: BET inhibitor-based combinations targeting novel dependencies in MECOM-rearranged (r) AML: UCSD-AML1 cell line (AID 2202235); details: UCSD-AML1 AML cells viability, CellTiter-Glo, 48 h; series mostly up to 46 µM; viability (% of control): at the top concentration; also: nearly all actives have a fitted effect of over 40% in size; also: potency is read from the fitted curve at half-maximal effect;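 as to viability (% of control): plate controls were DMSO vehicle wells for no effect and blank wells for full effect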
Procedure, shortened: as §1

Row | Compound | viability (% of control) | Potency
5 | Clc1cccc(C(c2ccc3nc[nH]c3c2)n2ccnc2)c1 (configuration not stated) | 104% | 
6 | C[C@]12CC[C@@H]3c4ccc(O)cc4CC[C@H]3[C@@H]1C[C@@H](O)[C@@H]2O | 89.2% | 
7 | CS(=O)(=O)c1ccc(-c2cnc(NCc3ccco3)n3cnnc23)cc1 | 101% | 
8 | CC(=O)O/N=C1/C(c2c(O)[nH]c3cc(Br)ccc23)=Nc2ccccc21 | 114% | 
9 | CC(C)(C)S(=O)(=O)c1ccc2nccc(Nc3n[nH]c4ccc(F)cc34)c2c1 |  | 0.0012 µM (active)
10 | Nc1nc2cc(-c3ccc4ncc(C(=O)N5CCOCC5)n4c3)ccc2o1 |  | 8.33 µM (active)
11 | COc1ccc(C(=O)N2CCN(C(=O)/C=C/c3ccc(Br)cc3)CC2)cc1 | 110% | 
12 | CCn1c(=O)c2c(nc(/C=C/c3ccc(OC)c(OC)c3)n2C)n(CC)c1=O | 91.9% | 
13 | C=C1CCC[C@]2(C)C=C3OC(=O)C(C)=C3C[C@@H]12 | 108% | 
14 | Cc1ccc2cc(-c3c(C)ccc(C(=O)c4c(-c5ccccc5)n(C)n(-c5ccccc5)c4=O)c3N)ccc2n1 | 99.1% | 
15 | NC1=N[C@@]2(c3cc(NC(=O)c4ccc(F)cn4)ccc3F)COC[C@H]2CS1 | 110% | 
16 | Nc1nc(OC(c2ccc(-c3cccc(F)c3)cc2)C(F)(F)F)cc(-c2ccc(C[C@@H](N)C(=O)O)cc2)n1 (some centres not stated) | 101% | 
17 | FC(F)(F)c1ccc(CNc2ccc(Cc3c[nH]c4ncc(Cl)cc34)cn2)cn1 | 103% | 
18 | CC1=C(/C=C/C(C)=C/C=C/C(C)=C/C=C/C=C(C)/C=C/C=C(C)/C=C/C2=C(C)CCCC2(C)C)C(C)(C)CCC1 | 105% | 
19 | CS(=O)(=O)c1ccc([C@@H](CC2CCCC2)C(=O)Nc2nccs2)cc1 | 98.8% | 
20 | C=CC[C@@H]1/C=C(\C)C[C@H](C)C[C@H](OC)[C@H]2O[C@@](O)(C(=O)C(=O)N3CCCC[C@H]3C(=O)O[C@H](/C(C)=C/[C@@H]3CC[C@@H](O)[C@H](OC)C3)[C@H](C)[C@@H](O)CC1=O)[C@H](C)C[C@@H]2OC |  | 26.3 µM (active)
21 | C[C@H](Nc1nc(N[C@H](C)C(F)(F)F)nc(-c2cccc(Cl)n2)n1)C(F)(F)F | 111% | 
22 | Cc1cc(Nc2cc(N)ncn2)c(=O)n2c1C(=O)NC21CCCCC1 | 99.1% [at 15.6 µM] | 
23 | O=C(Nc1nccs1)C(c1cc(F)ccc1O)N1Cc2ccccc2C1=O (configuration not stated) | 111% | 
24 | CN(CCOc1ccc(-c2ccc3c(c2)OCO3)cc1C(C)(C)C)CC(=O)O | 108% | 
25 | CNC(=O)Cn1cc(-c2ccc3c(c2)C(F)CC32NC(=O)N(CC(=O)N(Cc3ccc(F)cc3)C(C)C(F)(F)F)C2=O)cn1 (configuration not stated) |  | 0.148 µM (active)
26 | O=C(NO)c1cnc(NC2(c3ccccc3)CC2)nc1 |  | 8.33 µM (active)
27 | O=C1OC(COc2ccccc2[N+](=O)[O-])CC1Cc1ccccc1 (configuration not stated) | 106% | 
28 | O=C(O)CCC=CCC[C@@H]1[C@H](N2CCCCC2)[C@@H](O)C[C@@H]1OCc1ccc(-c2ccccc2)cc1 | 104% | 
29 | CC(C)=CCC/C(C)=C/CC/C(C)=C/CSc1ccccc1C(=O)O | 102% | 
30 | CCC[C@H](Nc1nc(-c2ccc(NC(=O)NCC)c(OC)c2)ncc1C)c1cccnc1 |  | 0.132 µM (active)
31 | CN(C)c1ccccc1CN1CCCN(Cc2ccccc2N(C)C)C1c1ccncc1 | 86.4% | 

assay: BET inhibitor-based combinations targeting novel dependencies in MECOM-rearranged (r) AML: AML-191 cell line (AID 2202236; also: nearly all actives have a fitted effect of over 35% in size; also: potency is read from the fitted curve at half-maximal effect;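 as to viability (% of control): plate controls were vehicle wells for no effect and wells without cells for full effect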); details: AML-191 viability, CellTiter-Glo luminescence, 48 h; series mostly up to 46 µM; viability (% of control): at the top concentration
Procedure, shortened: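 500 cells/well; 11-pt dose curve; 48 h, standard incubator; CellTiter-Glo luminescence after 15 min RT; DMSO/empty-well normalization; AUC plus Z-AUC (mean-centered within each line).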

Row | Compound | viability (% of control) [%] | Potency
32 | Clc1cccc(C(c2ccc3nc[nH]c3c2)n2ccnc2)c1 (configuration not stated) | 88.3 | 
33 | NS(=O)(=O)c1ccc(Cc2c(-c3cccc(-c4ccccc4)c3)nn(-c3nc(C(=O)O)cs3)c2CC2CC2)cc1 |  | 7.42 µM (active)
34 | C[C@]12CC[C@@H]3c4ccc(O)cc4CC[C@H]3[C@@H]1C[C@@H](O)[C@@H]2O | 73.1 | 
35 | CC(C)(C)c1nc2c3cc[nH]c(=O)c3c3cc(F)ccc3c2[nH]1 |  | 0.662 µM (active)
36 | CS(=O)(=O)c1ccc(-c2cnc(NCc3ccco3)n3cnnc23)cc1 | 95.3 | 
37 | CC(=O)O/N=C1/C(c2c(O)[nH]c3cc(Br)ccc23)=Nc2ccccc21 |  | 18.6 µM (active)
38 | CC(C)(C)S(=O)(=O)c1ccc2nccc(Nc3n[nH]c4ccc(F)cc34)c2c1 |  | 10.5 µM (active)
39 | COc1ccc(C(=O)N2CCN(C(=O)/C=C/c3ccc(Br)cc3)CC2)cc1 | 101 | 
40 | Cc1cc(O)c(-c2ccc([C@@H](C)CN)cc2)c2c1[nH]c(=O)c1sccc12 |  | 0.0833 µM (active)
41 | CCn1c(=O)c2c(nc(/C=C/c3ccc(OC)c(OC)c3)n2C)n(CC)c1=O | 81.7 | 
42 | Cc1c(C(=O)Nc2ccc(Oc3ccnc4[nH]cc(-c5ccccc5)c34)c(F)c2)c(=O)n(-c2ccc(F)cc2)n1C |  | 0.59 µM (active)
43 | C=C1CCC[C@]2(C)C=C3OC(=O)C(C)=C3C[C@@H]12 | 108 | 
44 | NC1=N[C@@]2(c3cc(NC(=O)c4ccc(F)cn4)ccc3F)COC[C@H]2CS1 | 105 | 
45 | Nc1nc(OC(c2ccc(-c3cccc(F)c3)cc2)C(F)(F)F)cc(-c2ccc(C[C@@H](N)C(=O)O)cc2)n1 (some centres not stated) | 88 | 
46 | CC1=C(/C=C/C(C)=C/C=C/C(C)=C/C=C/C=C(C)/C=C/C=C(C)/C=C/C2=C(C)CCCC2(C)C)C(C)(C)CCC1 | 94.7 | 
47 | CS(=O)(=O)c1ccc([C@@H](CC2CCCC2)C(=O)Nc2nccs2)cc1 | 79.3 | 

Row | Compound | viability (% of control) [%] | Potency
48 | C=CC[C@@H]1/C=C(\C)C[C@H](C)C[C@H](OC)[C@H]2O[C@@](O)(C(=O)C(=O)N3CCCC[C@H]3C(=O)O[C@H](/C(C)=C/[C@@H]3CC[C@@H](O)[C@H](OC)C3)[C@H](C)[C@@H](O)CC1=O)[C@H](C)C[C@@H]2OC |  | 18.6 µM (active)
49 | C=CC(=O)Nc1cc(N2CCN(CC)CC2)ccc1Nc1cc(N(C)C(=O)Nc2c(Cl)c(OC)cc(OC)c2Cl)ncn1 | 85.9 | 
50 | C[C@H](Nc1nc(N[C@H](C)C(F)(F)F)nc(-c2cccc(Cl)n2)n1)C(F)(F)F | 91.9 | 
51 | Cc1cc(-c2ccc(CC(=O)Nc3ccc(-c4cccnc4)cc3)cc2)ccn1 |  | 9.34 µM (active)
52 | O=C(Nc1nccs1)C(c1cc(F)ccc1O)N1Cc2ccccc2C1=O (configuration not stated) | 99.7 | 
53 | C[C@H]1CN(C2COC2)CCN1c1ccc(Nc2cc(-c3ccnc(N4CCn5c(cc6c5CC(C)(C)C6)C4=O)c3CO)cn(C)c2=O)nc1 | 96.6 | 
54 | O=C(NO)c1cnc(NC2(c3ccccc3)CC2)nc1 |  | 7.42 µM (active)
55 | COc1cc(OC)c(NC(=O)Nc2cc(C)on2)cc1Cl | 93.9 | 
56 | O=C1OC(COc2ccccc2[N+](=O)[O-])CC1Cc1ccccc1 (configuration not stated) | 104 | 
57 | Cn1cc(C2=C(c3cn(C)c4cc([N+](=O)[O-])ccc34)C(=O)NC2=O)c2ccccc21 |  | 0.662 µM (active)
58 | O=C(O)CCC=CCC[C@@H]1[C@H](N2CCCCC2)[C@@H](O)C[C@@H]1OCc1ccc(-c2ccccc2)cc1 | 103 | 
59 | CC(C)=CCC/C(C)=C/CC/C(C)=C/CSc1ccccc1C(=O)O | 99 | 
60 | CCC[C@H](Nc1nc(-c2ccc(NC(=O)NCC)c(OC)c2)ncc1C)c1cccnc1 |  | 0.105 µM (active)
61 | CN(C)c1ccccc1CN1CCCN(Cc2ccccc2N(C)C)C1c1ccncc1 | 94.4 | 
62 | O=C1NC(=O)/C(=C\c2ccc(-c3ccc(F)cc3)o2)S1 | 82.9 | 
